Measurements from PMC12136788.
Where a chain is given by its changes, count along the chain named. The full ranking holds about 24,000 sequences; the median of “enrichment r” is about 0.99, and the highest 2% start at about 3.7. Only a selection was taken, and the highest values are over-represented in it overall.

T1: UNK ZnF1-3 (human, UniProt Q9C0B0 31-174)
T1 sequence: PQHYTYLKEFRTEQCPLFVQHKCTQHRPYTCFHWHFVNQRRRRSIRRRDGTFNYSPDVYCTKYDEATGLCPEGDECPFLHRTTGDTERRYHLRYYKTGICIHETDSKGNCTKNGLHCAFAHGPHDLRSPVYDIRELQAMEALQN

B1: chr14:92628060:92628061:+_ENSG00000165934_ENST00000298875|hu_hu|motif|central (ssRNA)
RNA: GGGAGUUCUACAGUCCGACGAUCUUGACAUCAUGUCCUUUAUACAAUGGCAUAUUGUUCAUAUAAAAGGUCUCUUAUCCGGUAAAAAUCUUGACAAAGGCAGCCUUCUAAUCCAAUGCGUCCAGUUUCCGUUCUGCGGACUGCCAACAGAGGAUUGAGCAUCA
B2: chr17:32333828:32333829:-_ENSMUSG00000024002_ENSMUST00000121285|mus_mus|FALSE|FALSE (ssRNA)
RNA: GGGAGUUCUACAGUCCGACGAUCUACAGUACAGCCACAGUCACACACUACCCACAGCGCAGUGGGAGCCGCCGCUCACUGAGGAGACGAUCACACCAUUUGGAGAUAAGCAGUGCCACUGUGUCUGAGGAGAAGAGAGUUAAACAACAGAGGAUUGAGCAUCA
B3: chr17:88387627:88387628:+_ENSMUSG00000005370_ENSMUST00000005503|mus_hu|motif|central (ssRNA)
RNA: GGGAGUUCUACAGUCCGACGAUCAAAAUCAUCUCCAAAAAAAGUCUUCGUAAUGCAAGGAUGGCGUGAUCCUUUAAGCUCGGAGAAGGGGGGGGUAUCUUCCGGCAACAGAAUUACUGGGCGACACAUAGGACCAUCACCCCCCAACAGAGGAUUGAGCAUCA
B4: chr8:26941818:26941819:-_ENSMUSG00000031575_ENSMUST00000166078|mus_mus|FALSE|FALSE (ssRNA)
RNA: GGGAGUUCUACAGUCCGACGAUCACUAGCAGACACAGCACUGCUUUGUUUCUGGUUGUCAUAAGCAGGACCAAUAUUACUAAGAUCCUGAUCCAAAAGUCCAAACUUGGGGUAAUCUUCUUCUGGGUCUUUGCUUCCUGGGUCCAACAGAGGAUUGAGCAUCA
B5: chr1:163117127:163117128:-_ENSG00000143248_ENST00000313961|hu_mus|hu_hu_hu_mus_False|58_98 (ssRNA)
RNA: GGGAGUUCUACAGUCCGACGAUCUGCUACAAAGGAUGGAGGAAAUAUCACAGGGCAACUUUUGGAAGCCUGACCAGAUUACUACUUGAUUAGCUCCUUAUAAAAUUCAGAGCGCACAAAGCGGGGCAGAGAAUCCUUCUCCAUCAACAGAGGAUUGAGCAUCA
B6: chr18:90710673:90710674:+_ENSMUSG00000024614_ENSMUST00000025515|mus_mus|motif|central (ssRNA)
RNA: GGGAGUUCUACAGUCCGACGAUCACCUAAUAAAAAUUCUGAAAUUAGCUAAAAUGAAGGCAUCAAAAUUAACAAAUGAUCGGUAGUAAACAUUAUCACAAAAUACCCACUCUUAGACACGACUGCAUUCUGAUGAAAGAUGCGCAACAGAGGAUUGAGCAUCA
B7: chr2:176857141:176857142:-_ENSG00000144320_ENST00000272748|hu_mus|motif|central (ssRNA)
RNA: GGGAGUUCUACAGUCCGACGAUCUUUUUGCAAUCUCUGAUUUUUUUCUCUAAAUUCUUCCAAUGCUUGAAUUUCCUUAUCGGUAUUUUCUAGAACUUCUACUGUUGAAGGUUUUGCCCUCCAUCGAGAAAAUAAUCCACCCAUCAACAGAGGAUUGAGCAUCA
B8: 47141246_47141366_1218_CDS_ENSMUSG00000038291_ENSMUST00000170416|mouse|control|control (ssRNA)
RNA: GGGAGUUCUACAGUCCGACGAUCUUCUUCCUCACGCAUGAGCUUCUCAUACAGGUCGCUGACGAGGAAGGAGGGGUAAUACCGCUCCCUCAGCACCUCGGACACAUCGGCUUGGAUUUUGCUGAACACCUCGAUGCCUCUGUUCAACAGAGGAUUGAGCAUCA
B9: chr17:26875717:26875718:-_ENSG00000109103_ENST00000335765|hu_mus|FALSE|FALSE (ssRNA)
RNA: GGGAGUUCUACAGUCCGACGAUCACGGAUCUUGAACCUGACGAAGUCAAUCUUGUAGAUAUUUUCCUCAGGGGAGCACAGGUAGUCACCCGUGAUCCGCUGCAGCCCCAGCACAUCCUCCGGCCCGAUGGGCUGCUUGCCCUGCAACAGAGGAUUGAGCAUCA
B10: 230825810_230827160_2020_CDS_ENSG00000135775_ENST00000366669|human|control|control (ssRNA)
RNA: GGGAGUUCUACAGUCCGACGAUCGUUUAAUACAUCUGACACGGUUUCAUAGUACUUAUGAGUGCUUUCACUGAGAGUGCCUUCUAGCCACUGCUGAAUUAUUGCUUGUUUGAGCUUAUCCUUGUGUCCGCUCUGAAGCUGGAACAACAGAGGAUUGAGCAUCA
B11: chr2:242098653:242098654:+_ENSG00000115685_ENST00000406106|hu_mus|FALSE|FALSE (ssRNA)
RNA: GGGAGUUCUACAGUCCGACGAUCAUCAUAGAGAUCCAGUUCUCGAAGACUCUGCAGUUCUUCCAGGUUUUCAAUGCAUUUAAUUAGGUUUUGACGAAGGCAGAGUGACUUCACUUUCUUUAGCACCUCCAAGCCUUCAAUCUUCAACAGAGGAUUGAGCAUCA
B12: chr15:85259290:85259291:-_ENSG00000140612_ENST00000559729|hu_mus|FALSE|FALSE (ssRNA)
RNA: GGGAGUUCUACAGUCCGACGAUCAUUUAGGACUUGGUAGUACAGCUGCCUCUUGUUCAUCCGCCGCACAUCGUCUAGAAAGUCUAGAGACAGCAUGGUGAGAUGGAGAGCGCGACAACUAGCAGCCAAGAGGGCGCGAUAGAACAACAGAGGAUUGAGCAUCA
B13: chr8:90938390:90938391:+_ENSG00000164823_ENST00000451899|hu_hu|FALSE|FALSE (ssRNA)
RNA: GGGAGUUCUACAGUCCGACGAUCAAGAAUAUGAAGUACCUGUCAAGGUUUCAACGAUAAAAAUAUUUUUUAAAAGACCCUAUUUGGUAAUAAAUUAGAUUUAUACAAUUGAUAAUUUCAAAAUAAAUAAAAUCUGAGUUGUAACAACAGAGGAUUGAGCAUCA
B14: chr8:13019523:13019524:+_ENSMUSG00000031442_ENSMUST00000123811|mus_mus|FALSE|FALSE (ssRNA)
RNA: GGGAGUUCUACAGUCCGACGAUCUUAAAGUUUUGAGGCCAGAGUACCACAAAAAAUGGCCAUGGGGUUAAUCCCUGUUUAAAAAAAAUCAAAAACUUAUAAAAGACGAGAGUCCCUUGACCCCCCCUUAGGCUGUUGGUAGCACAACAGAGGAUUGAGCAUCA
B15: chr2:125083379:125083380:+_ENSMUSG00000027203_ENSMUST00000082122|mus_mus|motif|central (ssRNA)
RNA: GGGAGUUCUACAGUCCGACGAUCUUAAAAAAAAUUACAAAUGAUACAGCAAUUAUGAUCAAAAACAGUUUUUGGAAGGCGGUAAUUUAAAUAAUACAACAACAACAAAAAAUCUAACUGUACCCUGGGUUUUACCAAGUCUGCCAACAGAGGAUUGAGCAUCA
B16: 2747543_2750058_4223_CDS_ENSG00000101596_ENST00000320876|human|control|control (ssRNA)
RNA: GGGAGUUCUACAGUCCGACGAUCUUGGUUUGAAGGCAUGAGCUUUAAAUUGCUAGCUUUUGUAAGACUUAUUUUAACAUGUUGUACCGGUGCUGGAUUAUCCCACUGAUCACAAAGUUGAACAAUAAUAGGGUUCUGUAAAUCCAACAGAGGAUUGAGCAUCA
B17: chrX:101157612:101157613:-_ENSMUSG00000056537_ENSMUST00000070705|mus_mus|motif|central (ssRNA)
RNA: GGGAGUUCUACAGUCCGACGAUCAAAUUAUCAGUAACAGGUUAGCAAUUCAUCUGGUACCGAAAUCAAAUGUUUAAGUCCGGAAAUGUUGUUUUUAAAAUAUUCUUUCCAUCCUGAAAGAGAAACUAGAGAAAAGGCAUGAUACAACAGAGGAUUGAGCAUCA
B18: chr13:107772667:107772668:-_ENSMUSG00000021693_ENSMUST00000022204|mus_hu|motif|central (ssRNA)
RNA: GGGAGUUCUACAGUCCGACGAUCCAUUUCAUUAGGAGCUGAGUCAUCAAAGGCAUAAUCAAAACGAAAUGUUUGGUUUUCGGGGUACCUUGUUAAAUCUACUUUUUGUUUUGGUUCAUGUACCAUCACAACAUCUUUACUAGGCAACAGAGGAUUGAGCAUCA
B19: chr2:125083379:125083380:+_ENSMUSG00000027203_ENSMUST00000082122|mus_mus|FALSE|FALSE (ssRNA)
RNA: B15 RNA with G80U, G81A
B20: chr8:90938390:90938391:+_ENSG00000164823_ENST00000451899|hu_hu|motif|central (ssRNA)
RNA: B13 RNA with U80G, A81G
B21: 5810229_5811228_1359_CDS_ENSG00000099219_ENST00000339450|human|control|control (ssRNA)
RNA: GGGAGUUCUACAGUCCGACGAUCAGUCUUAUGUUUGGGCUGCAAAAAUUUUUUGCCCAGGUACAAAACAACACCCAUUACCACCAUGUAGUUUAUGAUUGAGCCAAUACGAGAGGGGUAGGCAAUGACAAACAGGCCCAGCACCAACAGAGGAUUGAGCAUCA
B22: chr2:44571030:44571031:-_ENSG00000138078_ENST00000409411|hu_hu|FALSE|FALSE (ssRNA)
RNA: GGGAGUUCUACAGUCCGACGAUCUCUUAUCUUGGCAGCCACAUAUUUUUCAUCUGGAGCAACUCUGAUACAAUCAAUGAAGGGCUGGUCUAACUUAAGUUCCUCCAAAUUGAAUAAAACUUCAUAAUUAUCAUUGUCUGCUUCCAACAGAGGAUUGAGCAUCA

Biological target: T1, UNK ZnF1-3
Assay: nsRBNS (natural sequence RNA bind-n-seq); RBNS binding buffer (assumed for nsRBNS): 25 mM Tris pH 7.5, 150 mM KCl, 3 mM MgCl2, 0.01% Triton X-100, 500 ug/ml BSA, 20 U/ml SUPERase-In, 4 C; UNK is unkempt and MSI1 is Musashi-1; names of the RNAs are library labels; protein concentration not given here; high values mean tight binding

Binder	binding signal [enrichment R]
B1	0.899
B2	1.36
B3	1.58
B4	0.761
B5	1.55
B6	1.85
B7	0.366
B8	0.729
B9	0.51
B10	0.468
B11	0.6
B12	0.618
B13	2.3
B14	4.16
B15	4.51
B16	1.18
B17	1.32
B18	1.02
B19	4.2
B20	6.04
B21	1.77
B22	1
